Compound activity from PubChem BioAssay.
EBV gp42 block: blocks Epstein-Barr virus glycoprotein 42 binding; Fluorescence polarization binding assay, mP read-out; inhibition, % (tested at 21.74 µM); hit rate 0.42% among 220,000; in the data active means inhibition above about 50%
GLD-1 RNA inh: GLD-1-TGE RNA interaction inhibition (C. elegans) | Q17339 | purified GLD-1 + fluorescein TGE RNA, fluorescence polarization | inhibition, % at 5.96 µM | hit rate 0.44% among 320,000 | AID 2280;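 active means percent inhibition above a per-plate cutoff, the plate mean of test compounds plus 3 SD, cut at about 30% in these data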;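 further: 0% = DMSO wells with GLD-1 and probe and 100% = wells lacking GLD-1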
eLon inh: inhibitors of E. coli Lon protease. purified E. coli Lon protease, fluorescence polarization. inhibition, % at 7.94 µM. hit rate 0.42% among 360,000. AID 602123; in the data active means inhibition above about 13%, passing the limit was not always enough;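 further: 0% = enzyme with probe and DMSO and 100% = no enzyme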
Target sequence (P0A9M0 whole entry, looked up): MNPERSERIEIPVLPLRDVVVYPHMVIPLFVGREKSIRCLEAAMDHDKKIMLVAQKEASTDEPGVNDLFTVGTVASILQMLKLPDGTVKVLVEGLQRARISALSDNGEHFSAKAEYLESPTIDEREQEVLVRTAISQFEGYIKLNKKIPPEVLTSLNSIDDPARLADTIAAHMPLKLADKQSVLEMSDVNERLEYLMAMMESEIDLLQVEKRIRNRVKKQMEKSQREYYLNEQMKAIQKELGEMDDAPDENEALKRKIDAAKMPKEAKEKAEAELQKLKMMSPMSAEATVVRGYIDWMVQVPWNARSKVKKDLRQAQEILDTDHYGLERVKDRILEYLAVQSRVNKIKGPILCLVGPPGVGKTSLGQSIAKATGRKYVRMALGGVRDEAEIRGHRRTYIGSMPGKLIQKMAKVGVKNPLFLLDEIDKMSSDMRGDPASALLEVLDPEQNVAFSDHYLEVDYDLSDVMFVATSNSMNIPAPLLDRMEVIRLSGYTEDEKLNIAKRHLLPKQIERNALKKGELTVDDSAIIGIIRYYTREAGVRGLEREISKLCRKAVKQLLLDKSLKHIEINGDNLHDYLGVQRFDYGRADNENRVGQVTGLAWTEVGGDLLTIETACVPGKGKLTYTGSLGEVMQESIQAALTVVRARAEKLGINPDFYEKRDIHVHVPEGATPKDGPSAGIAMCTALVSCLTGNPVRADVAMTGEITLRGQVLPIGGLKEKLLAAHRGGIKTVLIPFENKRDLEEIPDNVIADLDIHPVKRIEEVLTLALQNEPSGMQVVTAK
MEX-5 binding: C. elegans MEX-5 TCR-2 RNA binding activity. Q9XUB2. MEX-5/FITC-TCR2 RNA binding, fluorescence polarization; stronger effect = lower value. activity score (negative = inhibition of binding), % at 10 µM. hit rate 0.38% among 300,000. AID 1832;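 active means inhibition past about -25% in most replicates, and total fluorescence under double the plate's negative control median, limit read from the data; inconclusive means replicates evenly split on the limit, or fluorescence at least double controls; inactive means too little inhibition in most replicates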;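 further: 0% = DMSO and -100% = 5 µM competing unlabeled TCR2 RNA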
MCL1 BIM primary: MCL1-BIM-BH3 interaction inhibition (human) | Q07820 | GST-MCL1 / FITC-Bim-BH3 fluorescence polarization | inhibition, % at 10.9 µM | hit rate 0.68% among 320,000;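 active means inhibition above the mean inhibition of all tested compounds plus 3 SD, set per campaign, cut at about 40% in these data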;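 further: 0% = DMSO wells and 100% = unlabeled Bim-BH3 peptide control; higher means more loss of mP so more displacement of Bim peptide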
Bcl-xL primary: Bcl-xL (human) inhibition | Q07817 | hit rate 0.7% among 320,000 | inhibition, % at 10.9 µM | GST-Bcl-xL / FITC-Bim BH3 peptide fluorescence polarization | AID 2129;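 active means inhibition above the mean of all tested compounds plus 3 SD, cutoff set per campaign, cut at about 30% in these data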;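 further: 0% = DMSO wells and 100% = unlabeled Bim-BH3 peptide competitor; inhibitors lower millipolarization by displacing the labeled peptide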
Starred values were filed as active, the others as inactive; ? = inconclusive; / = no result shown. An excerpt weighted towards active compounds, which were near 1.5% of everything screened.

SMILES	EBV gp42 block	GLD-1 RNA inh	eLon inh	MEX-5 binding	MCL1 BIM primary	Bcl-xL primary
CC1(C)CC(=O)C2=C(C1)c1c(ccc3ccccc13)NC2c1ccco1 (stereo not given)	8.2	4.5	0.1	0.5	8.2	6.2
N#Cc1c(N)sc(=S)c2c1CCN(Cc1ccccc1)C2	84.4*	27.9	/	/	173.6*	144.2*
O=C(NNc1c2ccccc2nc2ccccc12)C12CC3CC(CC(C3)C1)C2	-5.1	-5.4	11.2	0.2	3.5	4.6
O=C(COC(=O)c1ccccc1O)NCCc1c[nH]c2ccccc12	/	2.9	-12.9	/	/	/
COC(=O)c1ccccc1NC(=O)Nc1ncccc1C	64.4*	3.8	-4.7	-2.1	4.2	4.6
COc1cc2c(cc1NC(=O)CN1C(=O)NC3(CCc4ccccc43)C1=O)oc1ccccc12 (stereo not given)	61.7*	9.0	4.2	3.0	-6.6	1.1
N#Cc1c2nc3ccccc3nc2n2cc(NC(=O)c3ccc(F)cc3)ccc12	105.9*	/	1.0	/	/	/
Cc1cc2cc(CNC(=O)CCC(=O)O)ccc2n1C	-18.3	16.7	-4.0	-4.3	14.6	18.0
Cc1ccc(C(=O)NNC(=O)c2cccc(S(=O)(=O)N3CCOCC3)c2)cc1	/	1.1	-7.8	/	/	/
O=C(NNC(=O)c1cc(Cl)ccc1O)c1cccc(S(=O)(=O)N2CCOCC2)c1	/	2.7	9.5	-26.8*	11.8	9.2
O=C(O)c1cccc(CN2C(=O)c3ccccc3C2=O)c1	/	-4.7	5.1	0.1	-3.2	3.9
COCCNC(=O)Cn1ncc2ccsc2c1=O	-3.5	-2.3	-9.4	-1.7	4.8	5.8
COc1ccccc1NC(=O)c1ccccc1-c1ccccc1C(=O)O	/	12.6	-0.6	-1.3	0.2	4.7
O=C(CSc1n[nH]c(=O)[nH]c1=O)Nc1ccc2c(c1)C(=O)c1ccccc1C2=O	63.6*	19.6	14.3	-0.1	40.0*	33.7*
C[C@H](CO)N1C[C@H](C)[C@@H](CN(C)S(=O)(=O)c2ccc(Cl)cc2)Oc2ccc(NS(=O)(=O)c3ccccc3)cc2CC1=O	/	3.0	18.9*	/	/	/
CC1CN(Cc2c(O)ccc3c2oc(=O)c2ccccc23)CC(C)O1 (stereo not given)	-8.9	-3.0	-5.4	-28.6*	10.3	18.0
O=C(NCc1cccc(C(F)(F)F)c1)c1cccc2c1C(=O)c1ccc(N3CCC(Cc4ccccc4)CC3)cc1S2(=O)=O	/	128.0*	-132.4	/	/	/
CCNc1nn2ccccc2c1/C=C(\C#N)C(=O)OCC	-13.7	13.7	4.1	-63.3*	-0.7	4.2
CCNC(=O)Cn1c(=O)c(=O)n(Cc2ccccc2)c2ccc(Cl)cc21	-33.1	4.6	0.4	0.3	-11.0	27.2
CCCCNS(=O)(=O)c1ccc2c(c1)oc(=O)n2CC(=O)OCC	-22.6	5.6	-6.7	1.6	0.2	-1.3
COc1cc2c3nnc(-c4ccccc4)c-3cn(Cc3ccc(F)cc3)c2cc1OC	2.6	-0.9	-14.5	-34.4*	3.2	-2.5
Cc1ccccc1C(=O)Nc1ccnn1C1CCN(C(C)Cc2ccccc2F)CC1 (stereo not given)	/	3.7	3.1	-15.2	42.0*	39.0*
Cc1cc(C)c([C@@H]2C[C@H]3CN(C4CCCC4)C(=O)[C@]34CCCN24)c(-n2cccn2)c1	-1.1	24.7	11.6	-20.6	28.7	33.8*
CC(=O)c1cccc(NC(=O)C(C)OC(=O)c2cc(C)oc2C)c1 (stereo not given)	/	/	5.8	/	/	/
CCCc1nc2c(Cl)cc(C(F)(F)F)cn2c1Cc1ccc(OC)cc1C	/	/	-4.4	/	/	/
SMILES	EBV gp42 block	GLD-1 RNA inh	eLon inh	MEX-5 binding	MCL1 BIM primary	Bcl-xL primary
COCCN1CCC(CNCc2c(C(=O)N3CCCCC3)nc3c(C)cccn23)C1 (stereo not given)	6.4	16.8	8.3	-48.9*	17.8	23.6
CCOC(=O)c1c(NC(=O)c2cc(CC(C)C)on2)sc(C(C)=O)c1C	4.0	-0.2	-0.7	-0.3	-2.1	0.8
CCN1CCN(CC(=O)N2N=C(c3cccs3)CC2c2ccc(OC)c(OC)c2)C(=O)C1=O (stereo not given)	64.4*	6.7	1.3	-1.2	5.7	-0.7
CN1C=C/C(=C\c2cc[n+](C)c3ccccc23)c2ccccc21	-10.7	/	6.6	-66.9*	/	/
Cc1cc(N=Cc2c(O)n(-c3ccc4c(c3)OCO4)c(=O)c3ccccc23)ccn1	-76.7	1.9	-1.3	-30.7*	-17.0	-9.6
CCc1nn2c(=O)cc(COc3ccc(/C=C4\C(=N)N5N=C(CC(C)C)SC5=NC4=O)cc3)nc2s1	9.3	3.2	/	-2.3	6.5	5.6
COc1cc(NC(=O)Cn2ncc3c2-c2ccccc2OC3)cc(OC)c1OC	7.3	7.1	-6.4	1.7	32.6	172.1*
COc1ccc(N2C(=O)CC(N3CCC(O)(c4ccc(Cl)cc4)CC3)C2=O)cc1 (stereo not given)	-14.6	6.7	-4.8	2.2	-0.3	-0.4
Cn1c(=O)c2c(nc(CN3CCN(c4ccccc4)CC3)n2Cc2ccccc2Cl)n(C)c1=O	-14.1	/	-6.6	0.9	/	/
Cc1ccc(NS(=O)(=O)c2cccc(C(=O)NCc3ccccn3)c2)cc1	/	7.5	-6.1	1.0	0.3	-3.1
O=C(N/N=C/c1ccccc1Cl)c1nc2ccc([N+](=O)[O-])cc2c(=O)[nH]1	96.7*	-2.4	-3.4	-1.7	16.9	8.7
COCCn1c(=S)[nH]c2ccc(N(C)C)cc2c1=O	21.6	17.0	13.7	-2.4	31.0	32.2*
CC(C)COc1ccc(C(=O)NC(CC(C)C)C(=O)O)cc1 (stereo not given)	144.3*	-6.0	-8.5	-3.9	-3.7	-1.2
C/C(=N\NC(=O)c1cccs1)c1ccncc1	/	10.2	4.3	-1.4	0.9	-1.2
O=C(NCCCO)/C(=C\c1ccco1)NC(=O)c1ccc(Br)o1	2.7	16.2	9.7	-7.6	22.9	22.4
